Experimental findings from PubChem BioAssay are described below.

Assay [1] in a line: resazurin metabolic signal in HepG2 cells – cell-based, resazurin fluorescence, 24 h, PK04 Diversity Set, profiling panel (AID 1172). Conditions: HepG2 viability, higher = more signal. (Alamar Blue is a resazurin reagent that responds to reducing activity.)
Assay [2] in a line: budding yeast growth changes without added modifier – OD600, strain BY4716, 24 h, basal condition, primary screen (AID 1173). To be noted: S. cerevisiae BY4716 growth, OD600, 24 h; higher = more signal, called active from +8 up or from −8 down.
A short description of assay [3]: viability profiling in MM1S myeloma cells – cell-based, resazurin fluorescence, basal, 24 h, PK04 Diversity Set, profiling panel (AID 1174).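 Note: MM1S multiple myeloma cell line.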 To be noted: higher = more signal, called active from +8 up or from −8 down.
The target in assay [4] is Dihydroorotate dehydrogenase (quinone), mitochondrial (Plasmodium falciparum (isolate 3D7)) (UniProt Q08210). The assay can be described thus: inhibition of P. falciparum DHODH – biochemical, C-terminal His tag, absorbance 600 nm, primary screen (AID 1175).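 Note: recombinant parasite enzyme with a five histidine tag at its C terminus.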 Conditions: PfDHODH enzyme, DCIP absorbance 600 nm; higher = more signal, called active from +8 up or from −8 down.
Chain of Dihydroorotate dehydrogenase (quinone), mitochondrial (Plasmodium falciparum (isolate 3D7)) (Q08210 whole entry, looked up): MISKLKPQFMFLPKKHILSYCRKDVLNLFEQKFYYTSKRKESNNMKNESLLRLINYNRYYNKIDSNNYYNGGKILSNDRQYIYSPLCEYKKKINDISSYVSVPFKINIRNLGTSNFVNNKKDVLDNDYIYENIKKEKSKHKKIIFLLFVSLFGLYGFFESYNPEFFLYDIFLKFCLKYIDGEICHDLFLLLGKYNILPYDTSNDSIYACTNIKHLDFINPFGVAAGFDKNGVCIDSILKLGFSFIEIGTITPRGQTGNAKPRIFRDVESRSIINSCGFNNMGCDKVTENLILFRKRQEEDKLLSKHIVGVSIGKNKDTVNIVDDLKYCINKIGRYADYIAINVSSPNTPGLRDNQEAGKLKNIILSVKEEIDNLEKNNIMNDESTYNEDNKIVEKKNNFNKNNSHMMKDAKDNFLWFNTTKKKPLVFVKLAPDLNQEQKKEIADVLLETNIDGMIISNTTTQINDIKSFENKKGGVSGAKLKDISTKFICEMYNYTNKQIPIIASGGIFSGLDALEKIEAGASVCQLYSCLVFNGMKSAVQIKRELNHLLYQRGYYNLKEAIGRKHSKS
The nature of assay [5]: inhibition of PAO1 biofilm formation – strain PAO1, LB-PBS medium, absorbance 600 nm, primary screen (AID 1176). To be noted: P. aeruginosa PAO1 growth/biofilm, A600, 12 h; higher = more signal.
The nature of assay [6]: growth modulation of vineyard yeast isolate – strain RM11-1a, OD600, basal, 24 h, primary screen (AID 1177).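 Note: cultures grown under basal conditions with no added stressor.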 To be noted: S. cerevisiae RM11-1a growth, OD600, 24 h; higher = more signal, called active from +8 up or from −8 down.
Assay [7] can be described thus: growth of efflux-deficient E. coli DRC39 – strain DRC39, OD650, 24 h, E. coli filamentation inducers, primary screen (AID 1178).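 Note: growth measured as culture turbidity by optical density at 650 nm.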 Conditions: E. coli DRC39 acrAB, higher = more signal, called active from +8 up or from −8 down.
Assay [8] is described as follows: growth of efflux-deficient E. coli DRC39 – strain DRC39, OD650, 48 h, E. coli filamentation inducers, primary screen (AID 1179).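 Note: screen aims at cell division blockers that make cells filament.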 To be noted: E. coli DRC39 delta-acrAB growth, higher = more signal, called active from +8 up or from −8 down.
A short description of assay [9]: viability profiling in RPMI8226 myeloma cells – cell-based, resazurin fluorescence, basal, 24 h, PK04 Diversity Set, profiling panel (AID 1180).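 Note: RPMI8826 multiple myeloma cell line at 5000 cells per well.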 To be noted: higher = more signal.
The target of assay [10] is E3 ubiquitin-protein ligase XIAP (Homo sapiens) (UniProt P98170). The assay can be described thus: small molecules binding XIAP protein – biophysical, small-molecule microarray, fluorescence 635 nm, primary screen (AID 1181).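 Note: score merges 667 nm emission and signal to noise over triplicate slides.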 To be noted: higher = more signal.
Chain of E3 ubiquitin-protein ligase XIAP (Homo sapiens) (P98170 whole entry, looked up, the tested form may be a part): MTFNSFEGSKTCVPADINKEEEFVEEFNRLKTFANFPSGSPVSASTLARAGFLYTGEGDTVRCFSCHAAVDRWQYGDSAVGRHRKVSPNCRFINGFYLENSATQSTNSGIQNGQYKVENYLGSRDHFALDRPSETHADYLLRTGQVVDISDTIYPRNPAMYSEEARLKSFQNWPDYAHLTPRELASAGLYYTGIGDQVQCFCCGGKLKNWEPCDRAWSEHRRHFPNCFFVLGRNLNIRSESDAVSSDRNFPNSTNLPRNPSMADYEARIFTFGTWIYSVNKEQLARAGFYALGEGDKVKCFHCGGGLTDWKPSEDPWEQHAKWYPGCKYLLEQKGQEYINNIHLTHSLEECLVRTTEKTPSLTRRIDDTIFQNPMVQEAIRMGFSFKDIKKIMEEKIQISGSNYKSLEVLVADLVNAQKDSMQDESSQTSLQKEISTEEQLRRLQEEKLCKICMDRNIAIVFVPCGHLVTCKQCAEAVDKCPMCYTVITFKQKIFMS
In assay [11] the test system is XIP peptide (Xip251-270) binding. Briefly: XIP fragment 251-270 binding compounds – biochemical, small-molecule microarray, fluorescence 635/667 nm, 0.1 µg/mL protein, primary screen (AID 1182). To be noted: fluorescent protein binding, 635 nm, higher = more signal, called active from +8 up or from −8 down.
Assay [12] relates to XIP peptide (Xip251-270). The assay can be described thus: compounds binding XIP fragment 251-270 – biochemical, small-molecule microarray, fluorescence 635/667 nm, 0.5 µg/mL protein, primary screen (AID 1183). To be noted: fluorescence 635 nm, higher = more signal.
Assay [13] can be described thus: blood-stage malaria parasite viability loss – strain 3D7, DAPI fluorescence, 100 nL, primary screen (AID 1184).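 Note: parasites grown inside human red blood cells in medium with human serum.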 To be noted: P. falciparum 3D7 growth, 3 d, higher = more signal.
Assay [14] deals with Homeobox protein Hox-A13 (Mus musculus) (UniProt Q62424). Briefly: disruptors of Hoxa13 oligonucleotide interaction – biochemical, fluorescence polarization, labeled oligonucleotide, primary screen (AID 1185). To be noted: Hoxa13:DNA binding, 15 min, higher = more signal, called active from +8 up or from −8 down. For orientation: Polarisation of emitted light reports the rotation of a fluorescent probe.
Chain of Homeobox protein Hox-A13 (Mus musculus) (Q62424 whole entry, looked up): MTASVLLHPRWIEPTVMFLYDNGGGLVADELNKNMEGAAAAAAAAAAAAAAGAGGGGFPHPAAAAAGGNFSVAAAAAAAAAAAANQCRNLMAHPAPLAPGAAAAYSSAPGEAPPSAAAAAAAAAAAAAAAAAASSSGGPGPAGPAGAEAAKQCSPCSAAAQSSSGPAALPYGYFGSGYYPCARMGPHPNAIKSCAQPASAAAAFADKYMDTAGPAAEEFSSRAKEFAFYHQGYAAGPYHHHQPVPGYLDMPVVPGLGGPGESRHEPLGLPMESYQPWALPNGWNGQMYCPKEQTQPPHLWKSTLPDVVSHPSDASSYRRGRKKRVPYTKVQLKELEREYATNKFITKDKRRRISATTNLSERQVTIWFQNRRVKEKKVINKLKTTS

A short description of assay [15]: blockers of DNA damage checkpoint Chk1 activation – imaging, HeLa, hydroxyurea, phospho-Chk1 antibody, percent positive cells, primary screen (AID 1186). To be noted: hydroxyurea-induced phospho-Chk1 immunofluorescence imaging, higher = more signal.
Assay [16] in a line: blockers of DNA damage checkpoint Chk1 activation – imaging, HeLa, hydroxyurea, phospho-Chk1 nuclear intensity, primary screen (AID 1187). Conditions: hydroxyurea-induced phospho-Chk1 immunofluorescence imaging, higher = more signal.

Active and inactive are the calls of the source. Unless noted, the rule behind the calls is not given here.

`COc1ccc([Si](C)(C)[C@@H]2[C@@H](CC(=O)N3CCC[C@H]3CO)O[C@]3(C(=O)N(Cc4ccc(N5CCOC5=O)cc4)c4ccccc43)[C@H]2C)cc1`: the z-score in [1] is -1.39; in assay [2], -0.793 (inactive); in assay [3] it was -2.01 (inactive); in assay [5], 1.06 (inactive); in [6] it was -0.975 (inactive); in assay [7] it was 0.0669 (inactive). Also, the z-score in [8] was 0.459 (inactive); in assay [9], -2.98; in assay [13] it was 0.309; in [14] it was -3.21 (inactive); in [15], -1.03 (inactive); in assay [16], -0.48 (inactive). In addition, the composite z-score in assay [4] was -2.19 (inactive); in assay [10] it was 0.0819; in assay [11] it was 0.56 (inactive); in assay [12] it was 0.727.

In the case of `CO[C@H]1O[C@H](CO)[C@@H](OC(=O)Nc2ccc3c(c2)OCO3)[C@H](OC(=O)Nc2ccccc2-c2ccccc2)[C@H]1OC(=O)Nc1ccccc1-c1ccccc1`, the z-score in assay [1] is -2.5; in assay [2], 2.05 (inactive); in assay [3] it was -2.94 (inactive); in [5], 0.553 (inactive); in assay [6], 4.05 (inactive); in assay [7], 0.335 (inactive). For the same compound, the z-score is -0.303 (inactive) in [8]; -2.63 in [9]; -1.92 in assay [13]; -3.15 (inactive) in [14]; 0.0165 (inactive) in [15]; 0.444 (inactive) in [16]. Also, the composite z-score in [4] was 0.656 (inactive); in assay [10] it was 0.441; in assay [11], 0.667 (inactive); in assay [12], 0.873.

For the compound `COC(=O)[C@@]1(Cc2ccc(F)cc2)[C@H]2c3cc(C(=O)N(C)C)n(C)c3C[C@H]2CN1C(=O)c1ccccc1`, the z-score in assay [1] is -0.476; in assay [2], 0.109 (inactive); in assay [3] it was -0.911 (inactive); in [5] it was 0.026 (inactive); in assay [6], 0.626 (inactive); in assay [7], -0.657 (inactive). Moreover, the z-score is -0.705 (inactive) in assay [8]; -0.521 in assay [9]; 0.386 in assay [13]; -7.29 (inactive) in [14]; 0.707 (inactive) in assay [15]; 0.633 (inactive) in assay [16]. The composite z-score is 0.0197 (inactive) in [4], 0.147 in [10], -0.0622 (inactive) in [11] and -0.153 in assay [12].

`COc1ccc([Si](C)(C)[C@H]2[C@H](CCO)O[C@@]3(C(=O)N(Cc4ccc(NC(=O)[C@H](C)O)cc4)c4ccccc43)[C@@H]2C)cc1`: the z-score in assay [1] was -4.93; in [2] it was 0.532 (inactive); in assay [3], -8.02 (active); in [5], -0.753 (inactive); in assay [6], 3.05 (inactive); in assay [7], -0.106 (inactive). Further, the z-score was -0.802 (inactive) in assay [8]; -6.21 in [9]; -2.7 in [13]; -4.86 (inactive) in assay [14]; -0.704 (inactive) in assay [15]; -0.43 (inactive) in assay [16]. Further, the composite z-score is -0.0575 (inactive) in assay [4], -0.0592 in assay [10], 3.4 (inactive) in [11] and 0.596 in assay [12].

As to `Cc1ccc(S[C@]2(C(=O)NC3CC3)CC(=O)N(C(C)C)[C@@H]2c2ccc(CO)cc2I)cc1`, the z-score in assay [1] was 0.0662; in assay [2] it was -3.47 (inactive); in assay [3], -2.29 (inactive); in [5], -0.227 (inactive); in assay [6], -2.02 (inactive); in [7] it was 0.741 (inactive). Also, the z-score was 0.617 (inactive) in [8]; -2.37 in assay [9]; -1.63 in [13]; -4.06 (inactive) in [14]; -0.248 (inactive) in assay [15]; -0.439 (inactive) in assay [16]. Further, the composite z-score in assay [4] was -0.632 (inactive); in assay [10], -0.02; in assay [11] it was 0.717 (inactive); in assay [12], 0.682.

For `COCC(=C=CC[C@H](O)c1ccccc1OCCO)C[C@H](O)COCc1ccccc1`, the z-score is 0.0129 in assay [1]; -2.91 (inactive) in [2]; 0.442 (inactive) in assay [3]; -0.566 (inactive) in assay [5]; -0.482 (inactive) in assay [6]; -0.348 (inactive) in assay [7]. The z-score was -0.456 (inactive) in assay [8]; 0.623 in assay [9]; -1.77 in assay [13]; -4.37 (inactive) in [14]; 0.141 (inactive) in assay [15]; 0.058 (inactive) in assay [16]. Besides, the composite z-score in assay [4] is -2.21 (inactive); in [10], 0.151; in assay [11] it was 0.195 (inactive); in assay [12], 0.148.

Turning to `C=C(CCCC)C(=O)CC[C@@H](OC(=O)c1ccccc1-c1ccccc1C(=O)O)c1ccccc1OCCO`, the z-score in assay [1] is -0.174; in [2], -2.49 (inactive); in [3], -0.608 (inactive); in assay [5], 0.118 (inactive); in [6], -1.61 (inactive); in [7], 0.625 (inactive). For the same compound, the z-score in [8] is 0.403 (inactive); in [9], -1.49; in [13], -2.92; in assay [14] it was -6.26 (inactive); in [15], 0.779 (inactive); in [16] it was 1.38 (inactive). In addition, the composite z-score was -1.35 (inactive) in assay [4], 0.269 in assay [10], 0.721 (inactive) in assay [11] and 0.145 in [12].

Consider `CCCNC(=O)[C@@]1(Sc2ccc(C)cc2)CC(=O)N(Cc2ccccc2Cl)[C@@H]1c1ccc(CO)cc1I`, for which the z-score in assay [1] was 0.766; in assay [2], -4.16 (inactive); in assay [3], -3.58 (inactive); in [5], 0.034 (inactive); in assay [6], -0.641 (inactive); in [7], 0.466 (inactive). Also, the z-score was 1.01 (inactive) in assay [8]; -1.28 in [9]; -0.0495 in assay [13]; -2.99 (inactive) in assay [14]; 0.242 (inactive) in assay [15]; 0.677 (inactive) in assay [16]. Also, the composite z-score in assay [4] was -0.139 (inactive); in assay [10], -0.302; in assay [11], 0.263 (inactive); in assay [12] it was 0.157.

With `O=C1C2C=CC(C(O)C3CCCCC3)N(n3cnnc3)C2C(=O)N1Cc1ccccc1` (centres undefined), the z-score is -0.308 in assay [1]; 0.161 (inactive) in [2]; -0.196 (inactive) in assay [3]; 0.561 (inactive) in assay [5]; -0.618 (inactive) in assay [6]; 0.386 (inactive) in [7]. Besides, the z-score was 1.01 (inactive) in assay [8]; -0.513 in assay [9]; -0.902 in assay [13]; -1.8 (inactive) in [14]; 0.359 (inactive) in assay [15]; -0.394 (inactive) in [16]. The composite z-score in [4] was -0.016 (inactive); in [10], -0.0535; in [11], 0.534 (inactive); in assay [12], -0.0061.
